The list is not random: actives were taken first. Their share in the collection is about 3.7%.
FMDV inh = High Throughput Screening for Foot and Mouth Disease Virus Antivirals. FMDV antiviral cell-based qHTS. Potency, µM (series often up to 57.9 µM), for the others: at the top dose activity change, negative = inhibition, most hits filed as inhibitors. 1.2% of 410,000 active; calls by dose curve; tested in HEK293T cells; also: read-out not given here; nearly all actives have a fitted effect of over 45% in size
Sm TGR block = qHTS Assay for the Inhibitors of Schistosoma Mansoni Peroxiredoxins; Schistosoma mansoni thioredoxin glutathione reductase (TGR), Q962Y6; purified TGR, DTNB reduction, TNB absorbance 405 nm; Potency, µM (series often up to 114 µM), for inactives: at the top dose activity change, negative = inhibition, hits mostly inhibitors; 3% of 360,000 active; AID 485364, 2010; also: nearly all actives have a fitted effect of over 60% in size
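First, TGR (20 nM dispensed) and NADPH were mixed with compound. Second, a 15 min room-temperature incubation followed. Third, further NADPH and then DTNB were added to start the reaction. Finally, TNB absorbance was monitored kinetically.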
Tb PYK inh = qHTS of Trypanosoma Brucei Inhibitors; pyruvate kinase (Trypanosoma brucei), Q57TT1; TbPYK enzyme, Kinase-Glo Plus ATP luminescence, 45 min; Potency, µM (titrated, usually from 76.8 µM), inactives show at the top dose activity, negative = inhibition, usual class: inhibitors; 0.12% of 410,000 active; AID 624173, 2012; also: nearly all actives have a fitted effect of over 50% in size
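Readout: single end-point luminescence (Kinase-Glo Plus, 10 min). Reaction conditions were TbPYK/substrate plus 130 uM ADP, 45 min at RT, pH 7.2 TEA buffer. No-enzyme wells served as controls, and data were normalized before concentration-response fitting.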
RE007 growth inh = qHTS Assay for Inhibitors of the HIV-1 protein Vpr; 0.21% of 360,000 active; S. pombe RE007 Vpr strain, BacTiter-Glo ATP luminescence, 24 h; Potency, µM (highest dose often 92.2 µM), without a hit: at the top dose activity change, negative = less growth, hits mostly inhibitors; active = well fitted falling curve with a large enough effect; inconclusive = small, poorly fitted or top-dose-only effect; inactive = no such curve, though single readings can be large or run the other way; also: nearly all actives have a fitted effect of over 50% in size
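Fission yeast strain RE007, carrying one chromosomally integrated HIV-1 vpr copy, was seeded at OD 0.01 in PMG+AL medium with 23 nL pinned compound. After 24 h at 30 °C and 99% humidity, viability was read by BacTiter-Glo luminescence.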
Starred values were filed as active, the others as inactive; ? = inconclusive; / = no result shown; [ ] = dose if it differs, or a comment. Unless noted, calls follow the shape of the dose curve; as a rule, active = well fitted curve in the direction sought with a large enough effect; inconclusive = small, poorly fitted or top-dose-only effect, or another doubt; inactive = no such curve, though single readings can be large; an effect the other way counts as inactive or inconclusive. % is scaled to controls: 0 for no effect and ±100 for the full control effect; potency is read from the fitted curve at half-maximal effect.

SMILES | FMDV inh | Sm TGR block | Tb PYK inh | RE007 growth inh
CCC(C(=O)Nc1ccccc1C(=O)OC)n1c(C)c2cnn(-c3ccccc3)c(=O)c2c1C (configuration not stated) | ? | 0% | 1% | /
CNC(=S)Nc1cccc(C(=O)O)c1 | -3% | 3.2µM* | -3% | 2%
COc1cc(Cc2ccc(N)c(OC)c2)ccc1N | -7% | -7% | 6% | -5%
Cc1ccc(C(=O)c2coc3cc([N+](=O)[O-])c(O)c([N+](=O)[O-])c23)cc1 | -13% | 50µM* | -30% | 1%
CSc1nnc(C)c(=O)n1COC(=O)/C=C/c1ccc2c(c1)OCO2 | -11% | 25µM* | -4% | 12%
COc1ccc(-c2cc(C(=O)O)c(C)o2)cc1OC | 13µM* | -9% | / | 20%[3.69 µM]
CCN(CC)c1ccc(/C=C2\SC(=O)N(C(C)C)C2=O)o1 | 19% | 1.8µM* | ? | ?
CCc1ccc(NC(=O)c2ccc3c(=O)n4c(nc3c2)CCCCC4)cc1 | -33% | 5% | 2% | 13%
Cc1c(-c2cccc(NC(=O)c3ccc(F)c(F)c3)c2)nc2ncccn12 | 9% | -5% | 1% | /
CCOc1ccc(CC(=N)C2=C(O)CC(C)(C)CC2=O)cc1OCC | -9% | -13% | -3% | 24%
COc1ccc(N2CCN(Cc3nc4ccsc4c(=O)[nH]3)CC2)cc1 | -9% | -2% | -2% | 16%
CN1CC(=O)NC1=N | 3% | / | / | /
COc1cccc(CN2CCNC(=O)C2CC(=O)NC2CCCC2)c1OC (configuration not stated) | -9% | ? | 2% | 2%
Cc1ccc(-c2c(CN3CCN(c4cccc(C)c4)C(C)C3)csc2C)cc1 (configuration not stated) | ? | 3% | 1% | /
CSc1ccc(CNc2ncc(-c3ccccc3)n2C)cc1 | ? | 4% | 38% | /
CCOc1ccc2nc(NC(=O)c3ccc(OCC4CCCO4)cc3)sc2c1 (configuration not stated) | 18µM* | -2% | -2% | -13%
O=C(N/N=C\c1ccc(Br)o1)C1COc2ccccc2O1 (configuration not stated) | -24% | / | -13% | -11%
O=Cc1cccc(OC(=O)/C=C/c2ccco2)c1 | 0% | 28µM* | 1% | ?
COc1c(C)cc(NS(=O)(=O)c2ccc3c(c2)OCCO3)cc1C | -4% | 5% | 0% | /
COc1ccc(NC(=O)CCn2c(=O)c3cccn3c3cccnc32)c(OC)c1 | -3% | 4% | -6% | /
CC(C)Cc1nc2cc(NS(=O)(=O)N(C)C)cc(C(=O)N3CCc4ccccc4C3)c2n1C | 12% | / | / | /
CNC(=O)/C(C#N)=C/c1cccc(Oc2ccccc2)c1 | -16% | -5% | 1% | 18µM*
CCOc1ccc(-c2n[nH]c3c2C(c2cccs2)N(c2ccc(Br)cc2)C3=O)cc1 (configuration not stated) | ? | -7% | 1% | /
COC(=O)c1ccc(CN2C(=O)c3ccccc3C2=O)o1 | 5% | -7% | 1% | 12%
COc1ccc(N/C(N)=N/c2nc(C)cc(C)n2)cc1 | -19% | / | -13% | -3%
SMILES | FMDV inh | Sm TGR block | Tb PYK inh | RE007 growth inh
CCCCc1cc(-c2n[nH]c(=S)o2)c2ccccc2n1 | -29% | 45µM* | -32% | -6%
CCOC(=O)C1=C(C)N=c2s/c(=C3/C(=O)Nc4ccccc43)c(=O)n2C1c1ccc(C)cc1 (configuration not stated) | -18% | 20µM* | -10% | -7%
O=C1C(=Cc2ccc(Cl)cc2)Cc2ccccc21 | 28% | / | -2% | -6%
CC(=O)OC(C(=O)NCc1ccco1)c1ccncc1 (configuration not stated) | -20% | 45µM* | 9% | -11%
CC(C)(CO)C(O)C(=O)NCCCC(=O)O (configuration not stated) | / | / | 3% | /
CC(=O)Nc1cccc(N2C(=O)CC(N3CCC(C(=O)N4CCCCC4)CC3)C2=O)c1 (configuration not stated) | 0% | 20µM* | -9% | 12%
O=C(c1ccc(Cl)cc1)N(Cc1ccco1)Cc1ccco1 | 12% | -2% | 4% | /
NC(=O)c1cc(S(=O)(=O)NCC2CCC(C(=O)Nc3cccc(Cl)c3)CC2)cs1 (configuration not stated) | -11% | 0% | -1% | /
COCCN1CCN(C(=O)c2cnn(-c3nccc(-c4ccco4)n3)c2C(C)C)CC1 | 2% | / | / | /
Cn1c(SCC(=O)NCc2ccco2)nc2ccccc2c1=O | -13% | 0% | 2% | -4%
CCOC(=O)c1cc(OC(=O)c2ccccc2OC)n(-c2ccccc2)n1 | -6% | 35µM* | -8% | 10%
Cc1cc(C(=O)N/N=C/c2ccc([N+](=O)[O-])o2)c(C)o1 | ? | ? | -1% | -9%
O=C(OCC(=O)N1CCCc2ccccc21)c1cc(Cl)ccc1O | 2% | -32% | -1% | 6%
COc1ccc(C2=NN(CCC(=O)NCCc3ccccc3)C(=O)CC2)cc1 | 2% | -1% | 1% | /
COc1ccc(C2=Nn3c(nnc3-c3ccccc3Cl)SC2)cc1OC1CCCC1 | 32µM* | / | -6% | /
O=C1NC(=O)N(Cc2ccccc2Cl)C(=O)/C1=C/N1CCOCC1 | 14% | 3.5µM* | 0% | 24%
CN(C)c1ccc(C=c2c3ccccc3n3c2cc(-c2ccc(Cl)cc2)[n+]3C)cc1 | ? | / | -5% | ?
CC12Cc3cnoc3C=C1CCC1C2CCC2(C)C1CCC2(C)O (configuration not stated) | 35µM* | / | -2% | 14%
Cc1cc2oc(=O)cc(C)c2cc1NC(=O)CCl | ? | 13µM* | -13% | 33%
CCC(C)[C@@H](NC(=O)OC(C)(C)C)c1nnc(S(=O)(=O)Cc2cccc(C)c2)o1 (some centres not stated) | 32µM* | 2µM* | -4% | -21%
O=c1c(Cl)c(Cl)cnn1Cc1nnc(-c2ccc(Cl)cc2)o1 | ? | 4.5µM* | -1% | -22%
CC1(C)CC(=O)C(N=Nc2ccc(-c3ccccc3)cc2)=C(O)C1 | 39% | 1% | -7% | 8%
